The text below walks through data of PubChem BioAssay (EPA / NIEHS).

Assay [1] has as its target Paired box protein Pax-6 (Homo sapiens) (UniProt P26367). The experiment in a line: ATG_Pax6_CIS: Attagene CIS-FACTORIAL HepG2 Assay for human Paired Box 6 (PAX6) (AID 2282956). The note with it: HepG2 CIS-FACTORIAL PAX6 reporter transcription, RNA readout; actives raise or lower the signal. A digest of the protocol:
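Readout: reporter transcript fluorescence after RT-PCR and capillary electrophoresis. Cells: HepG2, transiently transfected with cis-regulated MRTUs. Exposure 24 h. Gain or loss of signal fitted bidirectionally relative to DMSO.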

Assay [2] is described as follows: ATG_PXRE_CIS: Attagene CIS-FACTORIAL HepG2 Assay for human Pregnane X Receptor Element (PXRE) (AID 2282957). The note with it: HepG2 Attagene CIS-FACTORIAL PXRE reporter, mRNA; actives raise or lower the signal. A digest of the protocol: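 Using HepG2 transfected with multiple reporter transcription units, endogenous factor-driven transcription was scored as reporter mRNA after 24 h exposure.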

A short description of assay [3]: ATG_PPRE_CIS: Attagene CIS-FACTORIAL HepG2 Assay for human Peroxisome Proliferator-activated Response Element (PPRE) (AID 2282958). The note with it: HepG2 PPRE cis-element reporter, Attagene transcription factor profiling; actives raise or lower the signal. A digest of the protocol: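 Multiplexed reporter transcription units under cis-regulatory promoters were transfected into HepG2 cells to capture endogenous factor activity. A 24 h incubation preceded RNA isolation and fluorescent RT-PCR fragment analysis.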

Assay [4] is described as follows: ATG_RORE_CIS: Attagene CIS-FACTORIAL HepG2 Assay for human RAR-related Orphan Receptor Element (RORE) (AID 2282959). Conditions: HepG2 Attagene cis-factorial RORE reporter, mRNA; actives raise or lower the signal. In outline:
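Fluorescence intensity of reporter-specific cDNA fragments, separated by capillary electrophoresis, gives the signal. Source: HepG2 liver cells transiently transfected with cis-element reporters and exposed 24 h; DMSO-normalized bidirectional fit.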

The nature of assay [5]: ATG_Sox_CIS: Attagene CIS-FACTORIAL HepG2 Assay for human SRY-box transcription factor (SOX) (AID 2282960). Conditions: HepG2 Attagene cis-factorial SOX reporter, mRNA; actives raise or lower the signal. A digest of the protocol: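 After 24 h of chemical treatment, transfected HepG2 reporter cells are lysed for total RNA. Transcript levels come from RT-PCR with labelled primer extension and capillary electrophoresis, analysed bidirectionally versus DMSO.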

For assay [6], the target named is Transcription factor Sp1 (Homo sapiens) (UniProt P08047). Put plainly: ATG_Sp1_CIS: Attagene CIS-FACTORIAL HepG2 Assay for human Specificity Protein 1 (Sp1) (AID 2282961). The note with it: HepG2 Sp1 cis-reporter transcription, actives raise or lower the signal. In outline: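 Sp1-driven reporter mRNA, read as capillary electrophoresis fluorescence after RT-PCR, in transiently transfected HepG2 cells dosed for 24 h; signal change in either direction relative to DMSO.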

The target in assay [7] is Signal transducer and activator of transcription 3 (Homo sapiens) (UniProt P40763). The experiment in a line: ATG_STAT3_CIS: Attagene CIS-FACTORIAL HepG2 Assay for human Signal Transducer and Activator of Transcription 3 (STAT3) (AID 2282963). The note with it: HepG2, Attagene cis-factorial STAT3 reporter transcription; actives raise or lower the signal. In outline: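 Readout: fluorescent reporter mRNA fragments resolved by capillary electrophoresis. Setup: HepG2 transfected with MRTUs reporting endogenous transcription-factor activity, dosed 24 h. Gain or loss of signal fitted bidirectionally against DMSO control.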

The nature of assay [8]: ATG_TA_CIS: Attagene CIS-FACTORIAL HepG2 Assay for human TA Basal Promoter (AID 2282964). Conditions: HepG2 Attagene CIS-factorial TA basal promoter reporter; actives raise or lower the signal. In outline: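 Steps: transfect HepG2 with MRTUs; dose 24 h; isolate RNA, DNase-treat, reverse-transcribe; PCR and FAM-label reporter cDNA; digest with HpaI 2h at 37 C; run capillary electrophoresis. Activity fitted both directions against DMSO.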

Assay [9] is described as follows: ATG_TCF_b_cat_CIS: Attagene CIS-FACTORIAL HepG2 Assay for human T-Cell-Factor with beta-catenin (TCF/b-cat) (AID 2282965). Conditions: HepG2 TCF/beta-catenin cis-reporter transcription, actives raise or lower the signal. In outline:
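Cells of the HepG2 line carry transiently transfected reporter units whose promoters respond to endogenous factors. Twenty-four hours post-dosing, reporter mRNA induction is measured by fluorescent RT-PCR and capillary electrophoresis, with DMSO as baseline.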

A short description of assay [10]: ATG_TAL_CIS: Attagene CIS-FACTORIAL HepG2 Assay for human TAL Basal Promoter (AID 2282966).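 Also: background control endpoint measuring basal TAL promoter reporter mRNA not a specific factor.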 The note with it: HepG2 Attagene cis-factorial TAL promoter reporter; actives raise or lower the signal. A digest of the protocol: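 After 24 hours of chemical exposure, transfected HepG2 cells yielded RNA that was converted to 6-FAM-labelled, HpaI-digested reporter fragments for capillary electrophoresis. Values derive from bidirectional fitting against DMSO controls.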

Assay [11] in a line: ATG_TGFb_CIS: Attagene CIS-FACTORIAL HepG2 Assay for human Transforming Growth Factor (TGF) (AID 2282967). The note with it: HepG2 Attagene CIS TGFb reporter, mRNA transcription; actives raise or lower the signal. In outline:
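Cells were dosed for 24 hours, after which total RNA was reverse-transcribed and reporter sequences amplified, labeled and sized by capillary electrophoresis. Activity was fitted in both directions against DMSO.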

The nature of assay [12]: ATG_VDRE_CIS: Attagene CIS-FACTORIAL HepG2 Assay for human Vitamin D Receptor Element (VDRE) (AID 2282968). Conditions: HepG2 VDRE cis-reporter transcription, actives raise or lower the signal. A digest of the protocol: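 Transient MRTU transfection of HepG2, 24 h compound exposure. Readout: reporter transcripts via RT-PCR and capillary electrophoresis, fluorescence. Bidirectional fit vs DMSO.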

Assay [13] deals with Estrogen receptor (Homo sapiens) (UniProt P03372). The experiment in a line: ATG_ERa_TRANS: Attagene TRANS-FACTORIAL HepG2 Assay for human Estrogen Receptor alpha (ERa) (AID 2282970; active = hit-call score of the fitted dose curve at least 0.9, where 1 is the maximum). Conditions: HepG2 Attagene TRANS ERa GAL4 reporter, mRNA. A digest of the protocol: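 Liver-derived HepG2 cells expressing chimeric nuclear receptor-Gal4 proteins from transient transfection were exposed for 24 hours. Gain of reporter mRNA signal versus DMSO, read by capillary electrophoresis of FAM-labelled PCR products, was recorded.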

Assay [14] addresses X-box-binding protein 1 (Homo sapiens) (UniProt P17861). Put plainly: ATG_Xbp1_CIS: Attagene CIS-FACTORIAL HepG2 Assay for human X-box Binding Protein 1 (XBP1) (AID 2282972). Conditions: HepG2 XBP1 cis-element reporter, Attagene multiplex; actives raise or lower the signal. In outline:
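Read-out: fluorescent reporter mRNA fragments resolved by capillary electrophoresis after RT-PCR. Human HepG2 liver cells carried transfected cis-promoter reporter units and were exposed to chemicals for 24 hours. Gain or loss of signal fitted relative to DMSO baseline.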

Assay [15] can be described thus: ATG_M_19_TRANS: Attagene TRANS-FACTORIAL HepG2 Assay for M19 Transcription Factor (Internal Marker) (AID 2282974; active = hit-call score of the fitted dose curve at least 0.9, where 1 is the maximum). The note with it: HepG2 Attagene TRANS-FACTORIAL M19 internal marker reporter. In outline:
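Measured here: internal-marker reporter transcript from HepG2 cells transfected with MRTUs, harvested at 24 h. cDNA PCR products were 6-FAM labelled by primer extension, cut with HpaI for 2 h at 37 C, and resolved by CE.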

The target of assay [16] is Nuclear receptor subfamily 1 group I member 3 (Homo sapiens) (UniProt Q14994). The experiment in a line: ATG_CAR_TRANS: Attagene TRANS-FACTORIAL HepG2 Assay for human Constitutive Androstane Receptor (CAR) (AID 2282969; active = hit-call score of the fitted dose curve at least 0.9, where 1 is the maximum;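 also: activators raise reporter mRNA above DMSO so AC50 marks induction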). The note with it: HepG2 Attagene TRANS-FACTORIAL CAR reporter. In outline:
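Transiently transfected HepG2, multiplex TRANS reporters (CAR-Gal4 chimera driving GAL4-UAS reporter). 24 h dosing. Readout: reporter transcript by RT-PCR + capillary electrophoresis, fluorescence intensity; positive direction vs DMSO.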

The target of assay [17] is Androgen receptor (Homo sapiens) (UniProt P10275). Put plainly: ATG_AR_TRANS: Attagene TRANS-FACTORIAL HepG2 Assay for human Androgen Receptor (AR) (AID 2282973; active = hit-call score of the fitted dose curve at least 0.9, where 1 is the maximum). Conditions: HepG2 Attagene TRANS-FACTORIAL AR reporter transcription. A digest of the protocol: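 Steps: transfect HepG2 with multiple GAL4-UAS reporter transcription units (TRANS format, exogenous NR-Gal4 protein); dose 24 h; isolate RNA, reverse-transcribe, PCR-amplify, FAM-label, HpaI-digest; resolve by capillary electrophoresis. Positive direction vs DMSO.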

Assay [18] concerns the target Steroid hormone receptor ERR1 (Homo sapiens) (UniProt P11474). Put plainly: ATG_ERRa_TRANS: Attagene TRANS-FACTORIAL HepG2 Assay for human Estrogen-Related Receptor alpha (ERRa) (AID 2282971; active = hit-call score of the fitted dose curve at least 0.9, where 1 is the maximum). The note with it: HepG2 Attagene TRANS reporter, ERRa transactivation. In outline: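 Reporter transcript induction was quantified by RT-PCR and capillary electrophoresis of FAM-labelled, HpaI-cut products after 24 h treatment of HepG2 cells carrying transiently transfected GAL4-UAS reporter units and an exogenous ERRa-Gal4 fusion; activity scored as increase over DMSO.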

Records with an inconclusive call do not appear. Calls of active or inactive are those of the source. The calls were made as follows, unless noted: active = hit-call score of the fitted dose curve at least 0.9, where 1 is the maximum; inactive = score below 0.9.

Chain of Paired box protein Pax-6 (Homo sapiens) (P26367 whole entry, looked up): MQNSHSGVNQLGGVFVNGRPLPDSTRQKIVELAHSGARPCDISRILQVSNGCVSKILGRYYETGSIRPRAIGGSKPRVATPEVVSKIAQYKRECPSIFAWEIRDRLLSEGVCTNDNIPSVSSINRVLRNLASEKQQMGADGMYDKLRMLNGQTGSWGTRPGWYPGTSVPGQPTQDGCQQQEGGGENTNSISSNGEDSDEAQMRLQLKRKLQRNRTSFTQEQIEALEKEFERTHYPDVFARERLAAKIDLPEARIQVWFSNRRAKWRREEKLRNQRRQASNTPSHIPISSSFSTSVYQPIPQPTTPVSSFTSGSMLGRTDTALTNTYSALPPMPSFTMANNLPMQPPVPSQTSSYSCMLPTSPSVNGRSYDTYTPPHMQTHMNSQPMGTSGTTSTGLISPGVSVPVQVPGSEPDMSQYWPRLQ
Chain of Estrogen receptor (Homo sapiens) (P03372 whole entry, looked up, the tested form may be a part): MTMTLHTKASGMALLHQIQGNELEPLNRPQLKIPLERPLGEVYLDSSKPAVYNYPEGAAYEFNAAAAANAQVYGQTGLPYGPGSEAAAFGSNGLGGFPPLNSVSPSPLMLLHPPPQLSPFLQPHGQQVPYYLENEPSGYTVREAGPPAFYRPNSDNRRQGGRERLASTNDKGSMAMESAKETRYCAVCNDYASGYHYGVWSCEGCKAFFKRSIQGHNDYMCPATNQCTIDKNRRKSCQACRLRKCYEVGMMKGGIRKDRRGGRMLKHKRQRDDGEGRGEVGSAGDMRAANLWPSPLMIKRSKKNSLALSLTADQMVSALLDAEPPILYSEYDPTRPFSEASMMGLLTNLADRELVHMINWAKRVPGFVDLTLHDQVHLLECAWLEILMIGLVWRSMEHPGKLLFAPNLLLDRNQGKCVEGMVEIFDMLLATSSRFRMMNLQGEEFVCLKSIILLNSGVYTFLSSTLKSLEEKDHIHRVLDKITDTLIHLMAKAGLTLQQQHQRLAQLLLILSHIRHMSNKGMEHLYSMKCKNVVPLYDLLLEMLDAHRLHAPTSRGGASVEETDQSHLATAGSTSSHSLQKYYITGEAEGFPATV
Chain of X-box-binding protein 1 (Homo sapiens) (P17861 whole entry, looked up, the tested form may be a part): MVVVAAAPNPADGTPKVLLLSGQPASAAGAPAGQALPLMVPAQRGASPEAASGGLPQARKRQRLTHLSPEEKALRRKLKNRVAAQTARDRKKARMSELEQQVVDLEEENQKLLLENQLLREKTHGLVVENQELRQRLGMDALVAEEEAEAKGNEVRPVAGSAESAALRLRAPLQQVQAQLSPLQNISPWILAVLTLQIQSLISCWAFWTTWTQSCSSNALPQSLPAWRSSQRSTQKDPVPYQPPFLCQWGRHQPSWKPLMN
Chain of Signal transducer and activator of transcription 3 (Homo sapiens) (P40763 whole entry, looked up, the tested form may be a part): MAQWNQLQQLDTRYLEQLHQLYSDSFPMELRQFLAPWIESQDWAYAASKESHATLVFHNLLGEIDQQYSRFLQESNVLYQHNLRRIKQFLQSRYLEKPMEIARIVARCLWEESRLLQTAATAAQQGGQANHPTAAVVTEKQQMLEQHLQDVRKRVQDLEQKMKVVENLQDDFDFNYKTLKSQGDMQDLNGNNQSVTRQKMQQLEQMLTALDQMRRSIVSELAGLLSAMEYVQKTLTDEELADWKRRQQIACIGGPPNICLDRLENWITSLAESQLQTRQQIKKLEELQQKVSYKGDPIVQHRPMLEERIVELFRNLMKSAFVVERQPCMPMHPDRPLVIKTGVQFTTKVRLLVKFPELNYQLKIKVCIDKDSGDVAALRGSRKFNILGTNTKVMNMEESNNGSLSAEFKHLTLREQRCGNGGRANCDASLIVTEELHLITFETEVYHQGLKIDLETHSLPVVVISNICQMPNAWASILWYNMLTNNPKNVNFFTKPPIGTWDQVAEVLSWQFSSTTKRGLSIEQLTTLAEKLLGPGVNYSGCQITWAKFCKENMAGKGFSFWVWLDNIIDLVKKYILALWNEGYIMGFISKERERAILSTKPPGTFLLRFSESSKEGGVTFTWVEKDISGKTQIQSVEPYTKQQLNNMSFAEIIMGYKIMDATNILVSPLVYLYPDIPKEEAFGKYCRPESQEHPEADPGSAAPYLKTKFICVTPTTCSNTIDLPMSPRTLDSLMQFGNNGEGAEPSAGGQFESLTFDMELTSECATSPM
Chain of Nuclear receptor subfamily 1 group I member 3 (Homo sapiens) (Q14994 whole entry, looked up, the tested form may be a part): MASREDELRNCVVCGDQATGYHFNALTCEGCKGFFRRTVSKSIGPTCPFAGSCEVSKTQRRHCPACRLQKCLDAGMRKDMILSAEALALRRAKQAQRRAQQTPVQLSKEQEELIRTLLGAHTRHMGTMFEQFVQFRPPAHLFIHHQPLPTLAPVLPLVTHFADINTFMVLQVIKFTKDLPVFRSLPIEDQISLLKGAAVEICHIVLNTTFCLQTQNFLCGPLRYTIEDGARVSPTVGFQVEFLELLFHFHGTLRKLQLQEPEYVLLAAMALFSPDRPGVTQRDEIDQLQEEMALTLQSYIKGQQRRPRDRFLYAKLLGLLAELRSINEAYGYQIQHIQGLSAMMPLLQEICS
Chain of Steroid hormone receptor ERR1 (Homo sapiens) (P11474 whole entry, looked up, the tested form may be a part): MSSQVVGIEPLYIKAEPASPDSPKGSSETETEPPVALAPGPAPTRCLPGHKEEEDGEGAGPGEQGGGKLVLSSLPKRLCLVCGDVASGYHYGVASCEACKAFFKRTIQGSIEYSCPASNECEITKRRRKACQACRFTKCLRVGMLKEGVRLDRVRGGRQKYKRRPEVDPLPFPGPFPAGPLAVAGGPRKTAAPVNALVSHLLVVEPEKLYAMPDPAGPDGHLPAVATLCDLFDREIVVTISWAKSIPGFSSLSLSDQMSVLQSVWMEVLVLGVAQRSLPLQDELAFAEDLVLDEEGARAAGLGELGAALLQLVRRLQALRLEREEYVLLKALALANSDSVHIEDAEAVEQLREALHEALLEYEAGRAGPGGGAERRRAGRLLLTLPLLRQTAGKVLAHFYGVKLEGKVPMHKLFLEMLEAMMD
Chain of Transcription factor Sp1 (Homo sapiens) (P08047 whole entry, looked up): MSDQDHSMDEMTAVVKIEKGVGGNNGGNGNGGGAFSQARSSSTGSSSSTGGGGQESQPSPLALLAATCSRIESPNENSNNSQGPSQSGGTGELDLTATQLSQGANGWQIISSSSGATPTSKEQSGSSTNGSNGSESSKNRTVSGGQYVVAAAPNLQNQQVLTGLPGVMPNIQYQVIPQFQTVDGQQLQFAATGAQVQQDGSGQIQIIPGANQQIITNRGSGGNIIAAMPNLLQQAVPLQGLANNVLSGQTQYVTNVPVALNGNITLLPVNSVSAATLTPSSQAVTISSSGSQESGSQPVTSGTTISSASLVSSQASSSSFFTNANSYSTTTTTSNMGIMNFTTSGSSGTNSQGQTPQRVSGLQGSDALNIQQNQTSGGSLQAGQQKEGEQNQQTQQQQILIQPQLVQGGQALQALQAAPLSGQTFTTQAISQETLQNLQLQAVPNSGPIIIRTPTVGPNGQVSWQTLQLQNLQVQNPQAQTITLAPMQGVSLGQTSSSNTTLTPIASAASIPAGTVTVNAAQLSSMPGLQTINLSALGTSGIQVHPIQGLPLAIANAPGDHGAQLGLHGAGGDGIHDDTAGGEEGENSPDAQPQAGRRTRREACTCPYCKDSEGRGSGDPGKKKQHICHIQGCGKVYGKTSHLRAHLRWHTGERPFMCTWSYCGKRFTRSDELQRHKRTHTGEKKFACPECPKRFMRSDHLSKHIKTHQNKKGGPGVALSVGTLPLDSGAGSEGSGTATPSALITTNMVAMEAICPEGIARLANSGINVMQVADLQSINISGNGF
Chain of Androgen receptor (Homo sapiens) (P10275 whole entry, looked up, the tested form may be a part): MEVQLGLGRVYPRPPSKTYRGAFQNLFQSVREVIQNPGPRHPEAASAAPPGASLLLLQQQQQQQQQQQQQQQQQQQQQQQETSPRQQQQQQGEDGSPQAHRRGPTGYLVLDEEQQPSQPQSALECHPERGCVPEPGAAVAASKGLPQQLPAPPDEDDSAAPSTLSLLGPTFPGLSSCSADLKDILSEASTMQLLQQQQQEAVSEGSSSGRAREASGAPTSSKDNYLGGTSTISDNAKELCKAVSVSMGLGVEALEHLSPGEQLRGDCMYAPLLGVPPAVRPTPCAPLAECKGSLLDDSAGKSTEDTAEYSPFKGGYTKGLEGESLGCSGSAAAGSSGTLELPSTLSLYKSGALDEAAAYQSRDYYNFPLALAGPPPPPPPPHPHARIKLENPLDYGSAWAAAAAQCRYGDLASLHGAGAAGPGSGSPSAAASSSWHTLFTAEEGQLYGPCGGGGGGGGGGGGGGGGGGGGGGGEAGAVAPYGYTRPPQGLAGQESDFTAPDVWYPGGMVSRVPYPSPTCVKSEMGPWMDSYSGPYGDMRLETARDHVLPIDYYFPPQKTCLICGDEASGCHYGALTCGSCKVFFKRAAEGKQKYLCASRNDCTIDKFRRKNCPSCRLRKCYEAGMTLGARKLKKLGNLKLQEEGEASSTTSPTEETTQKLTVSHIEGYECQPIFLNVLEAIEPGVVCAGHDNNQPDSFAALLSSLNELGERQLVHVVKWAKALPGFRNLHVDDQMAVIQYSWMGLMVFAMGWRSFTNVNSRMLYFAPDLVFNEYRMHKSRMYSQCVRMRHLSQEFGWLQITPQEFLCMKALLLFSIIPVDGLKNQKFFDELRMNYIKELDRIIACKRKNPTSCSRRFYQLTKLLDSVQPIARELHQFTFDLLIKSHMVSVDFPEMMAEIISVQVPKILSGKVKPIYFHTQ

Broadly, the AC50 is the concentration at which the activity in the assay is half-maximal. For the compound `Cc1nc(N(C)C)nc(OC(=O)N(C)C)c1C`, the compound was called inactive in assay [1], in assay [3], in [4], in assay [5], in assay [6] and in [7]. Also, the result in assay [8], in assay [9], in assay [10], in assay [11], in [12] and in assay [13] was inactive. The compound was called inactive in [14] and in assay [15]. Also, the AC50 in assay [2] is 50 µM (active).

As to `CC1(C)C(C(=O)OC(C#N)c2cccc(Oc3ccccc3)c2)C1(C)C` (configuration not stated), the compound was classed as inactive in assay [1], in assay [4], in assay [5], in [6], in [7] and in assay [8]. Further, the compound was called inactive in assay [9], in assay [10], in assay [11], in [16] and in assay [14]. Besides, the AC50 in assay [2] was 1.74 µM (active); in assay [3], 11 µM (active); in assay [12], 6.46 µM (active).

As to `CNC(=O)N(C)c1nnc(C(C)(C)C)s1`, the call in assay [1], in assay [3], in assay [4], in assay [5], in assay [6] and in assay [7] was inactive. Besides, the call in assay [8], in assay [9], in assay [10], in assay [11], in assay [12] and in [14] was inactive. Besides, the AC50 in [2] was 50 µM (active).

Consider `CNC(=O)Oc1cccc2ccccc12`, for which the compound was called inactive in assay [1], in assay [4], in [5], in [6], in assay [7] and in assay [8]. Besides, the compound was called inactive in [9], in assay [10], in assay [11], in assay [12], in assay [16] and in assay [14]. Also, the outcome in [15] was inactive. Also, the AC50 in assay [2] is 37.9 µM (active); in assay [13] it was 50 µM (active).

For `CCOP(=O)(OCC)Oc1nc(Cl)c(Cl)cc1Cl`, the compound was classed as inactive in assay [1], in assay [4], in [5], in assay [6], in [7] and in assay [8]. For the same compound, the call in [9], in assay [10], in assay [11], in [14], in assay [17] and in assay [15] was inactive. Moreover, the AC50 in [2] was 45.7 µM (active); in assay [3], 29.9 µM (active); in assay [12], 39.2 µM (active).

`CCOc1nc(C(Cl)(Cl)Cl)ns1`: the compound was classed as inactive in [1], in assay [3], in [5], in assay [6], in assay [7] and in assay [8]. The compound was called inactive in assay [9], in assay [10], in assay [11], in assay [12], in [16] and in assay [13]. In addition, the result in assay [18], in assay [14] and in assay [15] was inactive. In addition, the AC50 in assay [2] was 33.5 µM (active); in [4], 70.3 µM (active).

In the case of `N#CN=C1SCCN1Cc1ccc(Cl)nc1`, the compound was classed as inactive in assay [1], in [3], in [4], in [5], in assay [6] and in [7]. The compound was called inactive in assay [8], in assay [9], in [10], in [11], in assay [18] and in [14]. For the same compound, the outcome in assay [15] was inactive. In addition, the AC50 in [2] is 50 µM (active).

Regarding `Cn1c(-c2ccccc2)cc(-c2ccccc2)[n+]1C`, the outcome in assay [1], in [2], in assay [4], in [5], in assay [6] and in assay [7] was inactive. Besides, the compound was called inactive in assay [8], in assay [9], in assay [10], in assay [11], in assay [12] and in assay [13]. In addition, the compound was classed as inactive in [18], in assay [14] and in [15].

As for `Nc1c(Cl)c(Cl)nc(C(=O)O)c1Cl`, the call in assay [1], in assay [3], in [4], in assay [5], in assay [6] and in [7] was inactive. In addition, the result in assay [8], in assay [9], in [10], in [11], in assay [13] and in [14] was inactive. In addition, the outcome in [15] was inactive. In addition, in assay [2], the AC50 was 69.5 µM (active).
